# PubChem BioAssay
# The source made the active and inactive calls. Unless noted, the rule behind the calls is not given here.
# What was measured:
# [1] = compounds binding Alexa647 anti-His antibody – biochemical, small-molecule microarray, 635 nm fluorescence, artefact control for SMM control protein annotation, primary screen (AID 1128); settings: higher = more signal;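 note: score merges feature fluorescence with signal-to-noise for each printed compound spot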
# [2] = system: Human papillomavirus type 1a E7 protein (residues 1-88); assay: HPV1a E7 small-molecule binders, primary screen, biochemical, small-molecule microarray, residues 1-88, 635 nm (AID 1129); settings: small-molecule microarray binding, fluorescence 635 nm; higher = more signal
# [3] = target: Focal adhesion kinase 1 (Homo sapiens) (UniProt Q05397); assay: PTK2 protein binding on printed compound slides – biochemical, small-molecule microarray, 635/667 nm fluorescence, BSA, DTT, primary screen (AID 1130); settings: 635 nm fluorescence, higher = more signal;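 note: composite of spot emission at 667 nm and signal to noise over triplicate slides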
# Chain of Focal adhesion kinase 1 (Homo sapiens) (Q05397 whole entry, looked up): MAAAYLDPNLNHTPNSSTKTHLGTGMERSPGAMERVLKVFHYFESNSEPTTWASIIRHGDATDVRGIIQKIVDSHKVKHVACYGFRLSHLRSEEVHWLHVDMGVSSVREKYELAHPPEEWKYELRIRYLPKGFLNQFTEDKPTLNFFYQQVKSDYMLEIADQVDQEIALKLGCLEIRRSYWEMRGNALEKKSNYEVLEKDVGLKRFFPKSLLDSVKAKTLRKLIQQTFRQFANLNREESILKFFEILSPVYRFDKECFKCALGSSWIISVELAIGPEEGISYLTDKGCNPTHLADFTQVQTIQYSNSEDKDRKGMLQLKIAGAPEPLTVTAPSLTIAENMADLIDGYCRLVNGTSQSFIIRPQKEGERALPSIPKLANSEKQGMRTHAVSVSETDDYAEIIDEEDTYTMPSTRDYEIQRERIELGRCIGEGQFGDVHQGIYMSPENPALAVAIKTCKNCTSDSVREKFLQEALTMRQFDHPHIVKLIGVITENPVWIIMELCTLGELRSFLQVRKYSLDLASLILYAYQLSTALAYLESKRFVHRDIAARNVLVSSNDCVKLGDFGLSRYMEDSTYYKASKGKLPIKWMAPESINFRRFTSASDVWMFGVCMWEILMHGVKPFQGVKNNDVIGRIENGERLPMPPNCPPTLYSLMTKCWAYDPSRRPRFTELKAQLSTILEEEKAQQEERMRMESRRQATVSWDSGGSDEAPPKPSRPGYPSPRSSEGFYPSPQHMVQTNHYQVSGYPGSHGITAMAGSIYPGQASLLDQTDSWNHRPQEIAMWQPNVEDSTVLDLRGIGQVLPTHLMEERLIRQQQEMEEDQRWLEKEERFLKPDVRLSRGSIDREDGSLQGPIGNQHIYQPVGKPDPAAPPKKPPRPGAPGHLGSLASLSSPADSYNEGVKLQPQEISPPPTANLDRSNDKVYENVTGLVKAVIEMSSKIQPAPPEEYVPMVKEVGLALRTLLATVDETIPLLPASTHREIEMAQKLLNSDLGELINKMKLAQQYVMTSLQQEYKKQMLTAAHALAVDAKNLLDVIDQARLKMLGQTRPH
# [4] = system: Fibrinogen (Alexa647-labelled); assay: Alexa647-fibrinogen binding to printed small molecules – biochemical, small-molecule microarray, 635/667 nm fluorescence, artefact control for SMM control-protein annotation, profiling panel (AID 1131); settings: fibrinogen-A647 binding fluorescence, higher = more signal;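 note: z-score merges 667 nm fluorescence with per-spot signal-to-noise over triplicate slides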
# [5] = target: Follistatin (Homo sapiens) (UniProt P19883); assay: FST protein binding to printed compounds – biochemical, small-molecule microarray, 635/667 nm fluorescence, primary screen (AID 1132); settings: 635 nm fluorescence, higher = more signal
# Chain of Follistatin (Homo sapiens) (P19883 whole entry, looked up): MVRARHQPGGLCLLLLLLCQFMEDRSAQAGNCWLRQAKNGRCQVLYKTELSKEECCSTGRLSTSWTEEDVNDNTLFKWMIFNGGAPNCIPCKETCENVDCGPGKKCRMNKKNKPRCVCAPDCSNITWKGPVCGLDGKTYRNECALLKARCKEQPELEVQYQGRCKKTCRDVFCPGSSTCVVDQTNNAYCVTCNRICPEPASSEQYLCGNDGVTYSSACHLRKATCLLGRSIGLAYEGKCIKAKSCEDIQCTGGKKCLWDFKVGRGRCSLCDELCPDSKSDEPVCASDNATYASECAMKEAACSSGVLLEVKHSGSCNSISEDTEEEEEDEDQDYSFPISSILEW
# [6] = target: Fibroblast growth factor 2 (Homo sapiens) (UniProt P09038); assay: basic fibroblast growth factor binding to printed compounds – biochemical, small-molecule microarray, 635/667 nm fluorescence, primary screen (AID 1133); settings: FGF2, fluorescence 635/667, higher = more signal
# Chain of Fibroblast growth factor 2 (Homo sapiens) (P09038 whole entry, looked up): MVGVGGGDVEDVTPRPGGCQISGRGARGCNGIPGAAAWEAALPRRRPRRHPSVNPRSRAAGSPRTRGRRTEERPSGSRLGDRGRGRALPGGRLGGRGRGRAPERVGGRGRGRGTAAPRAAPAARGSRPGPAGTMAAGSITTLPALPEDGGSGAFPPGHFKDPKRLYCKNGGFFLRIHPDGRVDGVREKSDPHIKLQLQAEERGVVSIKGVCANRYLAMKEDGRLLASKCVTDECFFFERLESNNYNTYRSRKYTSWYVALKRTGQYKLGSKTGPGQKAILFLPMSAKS
# [7] = JC-1 mitochondrial potential readout, lung cancer cells – cell-based, A549, JC-1 fluorescence, basal, 24 h, 100 nL, profiling panel (AID 1138); settings: higher = more signal;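 note: A549 lung adenocarcinoma cells under basal conditions with no added stimulus; test concentration not given here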
# Lefty1 = Lefty1 protein binding to printed compounds – biochemical, small-molecule microarray, 635/667 nm fluorescence, primary screen (AID 1139); settings: fluorescence 635/667, higher = more signal
# [8] = system: wheat germ agglutinin (Triticum aestivum), Alexa647-labelled; assay: Alexa647-WGA lectin binding to printed small molecules – biochemical, small-molecule microarray, 635/667 nm fluorescence, artefact control for SMM control-protein annotation, profiling panel (AID 1140); settings: WGA-A647 binding, 635 nm fluorescence, higher = more signal;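 note: score merges 667 nm feature emission with signal to noise over triplicate slides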
# [9] = target: Luciferin 4-monooxygenase (Photinus pyralis) (UniProt P08659); assay: inhibition of purified Photinus pyralis luciferase – biochemical, luminescence, purified enzyme, 2006 set, primary screen (AID 1141); settings: purified firefly luciferase, SteadyGlo luminescence, 30 min; higher = more signal, called active from +8 up or from −8 down;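 note: cell-free assay with purified firefly luciferase at 100 ng per well in PBS; test concentration not given here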
# Chain of Luciferin 4-monooxygenase (Photinus pyralis) (P08659 whole entry, looked up): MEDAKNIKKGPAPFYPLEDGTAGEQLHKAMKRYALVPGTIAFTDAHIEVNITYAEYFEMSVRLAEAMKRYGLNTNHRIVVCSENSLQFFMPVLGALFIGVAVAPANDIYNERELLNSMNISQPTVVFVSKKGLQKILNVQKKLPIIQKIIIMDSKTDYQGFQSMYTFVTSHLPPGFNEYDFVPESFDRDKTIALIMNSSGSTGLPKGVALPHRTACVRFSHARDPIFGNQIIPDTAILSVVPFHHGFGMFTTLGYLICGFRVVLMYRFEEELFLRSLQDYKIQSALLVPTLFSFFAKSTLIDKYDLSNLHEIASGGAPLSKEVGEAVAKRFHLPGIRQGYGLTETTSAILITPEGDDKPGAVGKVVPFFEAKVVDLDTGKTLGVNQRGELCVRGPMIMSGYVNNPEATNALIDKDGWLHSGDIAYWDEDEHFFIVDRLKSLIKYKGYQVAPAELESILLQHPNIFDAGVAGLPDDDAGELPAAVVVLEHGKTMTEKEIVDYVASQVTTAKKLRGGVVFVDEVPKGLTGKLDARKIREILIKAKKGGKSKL
# [10] = system: Wnt5a (protein binding on small-molecule microarray); assay: small molecules binding Wnt5a protein – biophysical, small-molecule microarray, 635/667 nm fluorescence, primary screen (AID 1142); settings: 635 nm fluorescence, higher = more signal;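 note: fluorescence read at 667 nm with signal to noise per printed feature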
# [11] = ATP-based viability of Huh7 replicon cells – cell-based, CellTiter-Glo luminescence, basal, 48 h, cytotoxicity control for HCV replication inhibitor project, primary screen (AID 1143); settings: higher = more signal, called active from +8 up or from −8 down;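 note: Huh7 hepatoma cells carrying a hepatitis C replication reporter with no stimulus; test concentration not given here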
# [12] = Pseudomonas biofilm growth suppression – PAO1 strain, BacTiter-Glo luminescence, LB-PBS, primary screen (AID 1144); settings: P. aeruginosa PAO1 biofilm, 12 h, higher = more signal
# [13] = basal CRE-LacZ reporter activity in PC12 – cell-based, unstimulated, primary screen (AID 1145); settings: no forskolin, luminescence, 4.5 h, higher = more signal, called active from +8 up or from −8 down
# [14] = forskolin-driven CRE-LacZ activity in PC12 – cell-based, CRE-LacZ reporter, forskolin-stimulated, primary screen (AID 1146); settings: luminescence, 4.5 h, higher = more signal, called active from +8 up or from −8 down;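 note: PC12 cells with 6xCRE LacZ reporter stimulated by forskolin 10 µM; beta-galactosidase reporter signal reflecting CREB driven transcription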
# [15] = target: Streptavidin (Streptomyces avidinii) (UniProt P22629); assay: compounds binding control protein streptavidin – biophysical, small-molecule microarray, 635/667 nm fluorescence, artefact control for SMM compound annotation, primary screen (AID 1147); settings: higher = more signal;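 note: signal reflects streptavidin binding to arrayed compounds as a control protein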
# Chain of Streptavidin (Streptomyces avidinii) (P22629 whole entry, looked up): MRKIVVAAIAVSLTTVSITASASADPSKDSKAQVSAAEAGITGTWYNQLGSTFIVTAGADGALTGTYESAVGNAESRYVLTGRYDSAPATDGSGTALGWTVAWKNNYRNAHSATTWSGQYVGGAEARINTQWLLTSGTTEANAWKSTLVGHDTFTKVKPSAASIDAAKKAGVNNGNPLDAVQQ
# [16] = probe aInhba binding on compound microarray – biochemical, small-molecule microarray, 635/667 nm fluorescence, primary screen (AID 1148); settings: higher = more signal;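 note: score merges 667nm spot fluorescence with signal-to-noise for antibody binding to printed compounds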
# Torsin-1A (Homo sapiens) [17] = target: Torsin-1A (Homo sapiens) (UniProt O14656); assay: TOR1A wild-type binding on microarray – cell lysate, small-molecule microarray, lysate, 635/667 nm, primary screen (AID 1149); settings: COS7 hTOR1A-WT lysate, 635 nm fluorescence, higher = more signal
# Chain of Torsin-1A (Homo sapiens) (O14656 whole entry, looked up): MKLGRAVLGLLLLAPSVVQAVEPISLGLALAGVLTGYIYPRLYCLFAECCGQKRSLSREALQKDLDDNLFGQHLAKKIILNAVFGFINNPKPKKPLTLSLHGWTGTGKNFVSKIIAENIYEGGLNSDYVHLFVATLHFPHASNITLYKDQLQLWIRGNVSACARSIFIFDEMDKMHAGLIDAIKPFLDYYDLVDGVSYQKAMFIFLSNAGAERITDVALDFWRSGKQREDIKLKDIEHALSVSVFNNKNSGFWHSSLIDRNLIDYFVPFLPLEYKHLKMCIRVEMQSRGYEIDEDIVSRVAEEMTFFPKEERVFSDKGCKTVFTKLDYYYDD
# Torsin-1A (Homo sapiens) [18] = target: Torsin-1A (Homo sapiens) (UniProt O14656); assay: torsin A mutant lysate binding on microarrays – cell lysate, small-molecule microarray, COS7 lysate, 635/667 nm fluorescence, primary screen (AID 1150); settings: COS7 hTOR1A mutant lysate, 635 nm fluorescence, higher = more signal;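 note: score pools 667 nm emission and signal to noise measuring lysate protein binding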
# [19] = system: Sonic hedgehog protein (Shh); assay: Sonic hedgehog microarray binding compounds – biochemical, small-molecule microarray, 635/667 nm fluorescence, primary screen (AID 1151); settings: 635 nm fluorescence, higher = more signal;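 note: Shh protein binding to compounds spotted on small-molecule microarray slides; score combines spot fluorescence intensity with signal-to-noise across triplicate slides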
Structure (SMILES),composite z-score [1],composite z-score [2],composite z-score [3],composite z-score [4],composite z-score [5],composite z-score [6],z-score [7],composite z-score (Lefty1),composite z-score [8],z-score [9],composite z-score [10],z-score [11],z-score [12],z-score [13],z-score [14],composite z-score [15],composite z-score [16],composite z-score (Torsin-1A (Homo sapiens) [17]),composite z-score (Torsin-1A (Homo sapiens) [18]),composite z-score [19]
CN1C(=O)C2C=CC(C(O)c3cc(C(F)(F)F)cc(C(F)(F)F)c3)N(N3CCCCC3)C2C1=O (stereo not given),1.13,1.03,0.428,0.62,-0.165,-0.397,-0.0918,-0.4,0.615,-1.48 (inactive),0.209,0.401 (inactive),-0.15 (inactive),0.44 (inactive),-0.411 (inactive),-0.0121,0.0047,-0.083,0.502,0.035
COC(=O)c1c(CC[C@@H](CO)NC(=O)N[C@@H](C)Cn2cc(C3(O)CCCCC3)nn2)oc(C(C)=O)c1C(=O)OC,2.77,1.12,-0.262,0.747,1.22,1.29,-1,1.66,0.696,0.599 (inactive),0.315,-2.63 (inactive),-1.04 (inactive),1.59 (inactive),0.214 (inactive),0.533,0.225,1.07,0.91,2.06
O=C1NC(=O)C2C1C=CC(C(O)C(c1ccccc1)c1ccccc1)N2Nc1ccc(Cl)cc1Cl (stereo not given),-0.138,1.15,0.682,0.852,0.896,-0.301,-0.815,-0.0329,0.587,0.231 (inactive),0.223,-1.78 (inactive),-0.548 (inactive),-0.14 (inactive),0.253 (inactive),1.23,0.102,-0.614,-0.0412,-0.566
C#CCN(CC=C(C)C)[C@H](CO)c1ccccc1,-0.237,0.729,-0.122,-0.0376,0.391,0.295,-1.47,-0.0431,-0.196,0.648 (inactive),-0.0366,-4.16 (inactive),-0.215 (inactive),-0.153 (inactive),0.979 (inactive),0.0089,-0.0719,0.247,1.08,0.0568
C=CCN1C(=O)[C@]2(O[C@H](CCO)[C@@H]([Si](C)(C)c3ccc(OC)cc3)[C@@H]2C)c2cc(N3C(=O)c4cccc5cccc3c45)ccc21,0.987,0.98,1.05,0.541,0.644,0.65,-0.855,0.777,0.393,-0.225 (inactive),-0.0476,-7.91 (inactive),0.00752 (inactive),23.5 (active),-2.47 (inactive),0.487,0.0214,1.13,0.0015,1.84
COC(=O)c1c(CC[C@@H](CO)NC(=O)N[C@H](Cn2cc(Cc3ccccc3)nn2)C(C)C)oc(C(C)=O)c1C(=O)OC,0.583,0.641,-0.0225,0.519,1.29,1.51,0.0865,1.24,0.261,-0.0001 (inactive),0.367,-2.8 (inactive),-0.973 (inactive),0.904 (inactive),-1.21 (inactive),-0.166,-0.0759,-0.372,0.882,2.1
CN(C)C(=O)[C@]1(Cc2ccccc2N=[N+]=[N-])N=C(c2ccc(OCCCO)cc2)O[C@@H]1c1ccccc1,1.03,1.22,0.633,0.882,1.31,1.58,1.71,0.0484,0.986,-1.08 (inactive),0.8,-4.59 (inactive),1.77 (inactive),0.69 (inactive),-2.15 (inactive),1.4,0.0928,-0.09,0.902,0.0763
CCOC(=O)[C@H]1CC=C2CC1C(=O)N1CCC[C@@H]1[C@@H]2O[Si](C)(C)C(C)(C)C (stereo not given in full),-0.0289,-0.708,-0.173,-0.162,-0.878,-0.206,-0.158,0.449,-0.502,0.367 (inactive),-0.395,-6.23 (inactive),-0.451 (inactive),-0.776 (inactive),-0.661 (inactive),-1.49,-0.238,-0.55,-0.83,0.398
[N-]=[N+]=NCc1ccccc1[C@@H]1OC(c2ccc(OCCCO)cc2)=N[C@]1(CCS(=O)(=O)c1ccccc1)C(=O)NCc1ccccc1,1.82,1.21,0.878,0.964,1.47,1.37,-0.338,1.49,1.27,-0.375 (inactive),0.88,-1.86 (inactive),0.0656 (inactive),0.614 (inactive),-1.66 (inactive),1.09,1.09,0.248,0.467,1.4
CN1C(=O)C2C=CC(C(O)C3CC=CCC3)N(NC(=O)OC(C)(C)C)C2C1=O (stereo not given),0.561,0.889,0.465,-0.0919,1.25,0.124,-0.0347,0.717,1.32,-0.71 (inactive),0.154,0.248 (inactive),0.0321 (inactive),0.626 (inactive),0.257 (inactive),1.15,0.0301,0.665,1.12,0.737
COc1ccc(C(O)C2C=CC3C(=O)NC(=O)C3N2Nc2ccccn2)c2ccccc12 (stereo not given),0.516,-0.609,-0.106,0.0992,0.488,0.524,-1.15,-0.0665,0.788,-1.46 (inactive),0.0373,1.04 (inactive),-0.507 (inactive),-0.133 (inactive),0.214 (inactive),-0.0105,-0.0791,0.239,-0.274,0.448
COc1ccc([Si](C)(C)[C@H]2[C@H](CC(=O)N3CCC[C@H]3CO)O[C@@]3(C(=O)N(Cc4cccc(N5C(=O)c6cccc7cccc5c67)c4)c4ccccc43)[C@@H]2C)cc1,0.874,0.614,0.209,0.94,1.17,0.7,1.57,1.52,0.571,-0.75 (inactive),1.08,-3.59 (inactive),0.346 (inactive),1.46 (inactive),1.16 (inactive),0.309,0.392,0.84,0.836,2.21
CC(C)[C@@H](CO)NC(=O)[C@H]1[C@@H](c2ccccc2)N(c2ccccc2)O[C@@H]1C,0.398,-0.253,-0.168,0.0711,0.104,0.0808,0.204,0.216,0.149,-0.21 (inactive),-0.106,-0.206 (inactive),-0.736 (inactive),-0.415 (inactive),-1.35 (inactive),-0.327,0.0953,-0.261,-0.0316,0.463
